PubChem BioAssay AID1321 (The Scripps Research Institute Molecular Screening Center, 2008)
The whole screen tested about 220,000 compounds, of which about 2,600 (1.2%) were called active. The sample holds actives, similar compounds and a random draw of the others, so the mix is not that of the screen. Values without a mark were called inactive.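 How the source made its calls: active means activation above the mean of all tested compounds plus 3 SD, set per screening run (cut at about 8.8% in these data); inactive means the rest.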

target: Wee1-like protein kinase (Homo sapiens) (UniProt P30291); assay: compounds stabilizing Wee1-luciferase fusion – cell-based, HeLa, Wee1K328M-luciferase, luminescence, primary screen (AID 1321); details: HeLa Luc-Wee1K328M stability, at 5 µM, stronger effect = higher value;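 further: cells exposed to compound for 20 h before luminescence read; 0% = DMSO alone and 100% = MG132 at 30 µM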

`O=C(N/N=C/c1c(O)n(Cc2ccccc2)c(=O)[nH]c1=O)c1ccccc1` was tested, and the activation was 16.4% (active).

Point of comparison: `CCCCC(=O)N/N=C/c1c(O)n(-c2ccccc2)c(=O)[nH]c1=O`, activation -2.55%. Against it:
- O=c1[nH]c(=O)n(Cc2ccccc2)c(O)c1/C=N/Nc1c(F)c(F)c(F)c(F)c1F — higher, -0.63%
- CN(C)CC1CCCCC1=O (stereo not given) — higher, -1.81%
- NC(=O)Nc1cccc(C(F)(F)F)c1 — higher, 0.59%
